According to PubChem BioAssay (NCATS):
Results filed as inconclusive are left out. Activity calls are given as the source filed them. Unless noted, calls come from the whole dose curve.

What was measured:
[1] = qHTS for Inhibitors of the Functional Ribonucleoprotein Complex (vRNP) of Lassa (LASV) Arenavirus: LASV Primary Screen - GLuc reporter signal (AID 1347082; calls by dose curve; tested in HEK293 reporter line; note: nearly all actives have a fitted effect of over 60% in size)
[2] = qHTS for Inhibitors of the Functional Ribonucleoprotein Complex (vRNP) of Lassa (LASV) Arenavirus: Viability assay - alamar blue signal for LASV Primary Screen (AID 1347083; calls by dose curve; tested in HEK293 reporter line; note: nearly all actives have a fitted effect of over 80% in size)
[3] = qHTS for Inhibitors of the Functional Ribonucleoprotein Complex (vRNP) of Lymphocytic Choriomeningitis Arenaviruses (LCMV): Viability assay - alamar blue signal for LCMV Primary Screen (AID 1347085; calls by dose curve; tested in HEK293 reporter line; note: nearly all actives have a fitted effect of over 80% in size)
[4] = target: Nucleoprotein (Lymphocytic choriomeningitis virus (strain Armstrong)) (UniProt P09992); assay: qHTS for Inhibitors of the Functional Ribonucleoprotein Complex (vRNP) of Lymphocytic Choriomeningitis Arenaviruses (LCMV): LCMV Primary Screen - GLuc reporter signal (AID 1347086); note: nearly all actives have a fitted effect of over 70% in size
Sequence of Nucleoprotein (Lymphocytic choriomeningitis virus (strain Armstrong)) (P09992 whole entry, looked up): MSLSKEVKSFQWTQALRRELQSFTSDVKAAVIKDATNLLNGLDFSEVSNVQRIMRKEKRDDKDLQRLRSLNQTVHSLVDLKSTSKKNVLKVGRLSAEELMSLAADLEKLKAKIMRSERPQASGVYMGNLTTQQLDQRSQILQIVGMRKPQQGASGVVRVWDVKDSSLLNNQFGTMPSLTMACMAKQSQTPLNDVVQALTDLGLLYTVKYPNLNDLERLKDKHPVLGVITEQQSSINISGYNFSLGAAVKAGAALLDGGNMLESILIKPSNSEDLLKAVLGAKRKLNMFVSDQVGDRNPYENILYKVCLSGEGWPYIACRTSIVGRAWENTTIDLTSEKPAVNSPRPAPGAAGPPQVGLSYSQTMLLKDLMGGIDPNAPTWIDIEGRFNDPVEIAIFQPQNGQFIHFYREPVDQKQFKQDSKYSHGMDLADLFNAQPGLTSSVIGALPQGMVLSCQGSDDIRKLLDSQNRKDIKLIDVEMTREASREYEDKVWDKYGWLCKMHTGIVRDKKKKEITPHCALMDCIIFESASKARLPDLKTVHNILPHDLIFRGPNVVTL

Measured: Potency
Note: series mostly up to about 57 µM.

CN(C(=O)c1c(O)c2ccccc2n(C)c1=O)c1ccccc1
inactive: [1] | [2] | [3] | [4]

CCCCCC(N)=O
inactive: [1] | [2] | [3] | [4]

CNCCC(Oc1ccccc1OC)c1ccccc1 (stereo not given)
inactive: [1] | [2] | [3] | [4]

O=S1(=O)c2cccc3cccc(c23)N1CCCN1CCN(c2ccc(F)cc2)CC1
inactive: [1] | [2] | [3] | [4]

CCOc1ccc(NC(C)=O)cc1
inactive: [1] | [2] | [3] | [4]

O=C(O)CCC(=O)Nc1ccc(S(=O)(=O)Nc2nccs2)cc1
inactive: [1] | [2] | [3] | [4]

CCOC(=O)Cn1cccc1-c1nc(-c2ccc(OC)cc2)c(-c2ccc(OC)cc2)s1
inactive: [1] | [2] | [3] | [4]

CCCCC(=O)O[C@]1(C(=O)CO)[C@@H](C)C[C@H]2[C@@H]3CCC4=CC(=O)C=C[C@]4(C)[C@@]3(F)[C@@H](O)C[C@@]21C
inactive: [1] | [2] | [3] | [4]

Cc1c(Cl)cccc1Nc1ccccc1C(=O)O
inactive: [1] | [2] | [3] | [4]

CCC1Nc2cc(Cl)c(S(N)(=O)=O)cc2S(=O)(=O)N1 (stereo not given)
inactive: [1] | [2] | [3] | [4]

Cn1cnc2c1c(=O)[nH]c(=O)n2C
inactive: [1] | [2] | [3] | [4]

CCCN(CCC)C(=O)C(CCC(=O)OCCCN1CCN(CCOC(=O)Cc2c(C)n(C(=O)c3ccc(Cl)cc3)c3ccc(OC)cc23)CC1)NC(=O)c1ccccc1 (stereo not given)
inactive: [1] | [2] | [3] | [4]

Cc1cccc(C)c1NC(=O)C(C)N (stereo not given)
inactive: [1] | [2] | [3] | [4]

CCCCOc1cc(C(=O)OCCN(CC)CC)ccc1N
inactive: [1] | [2] | [3] | [4]

O=c1[nH]c2ccccc2c(=O)n1CCCl
inactive: [1] | [2] | [3] | [4]

CCN(CC)CCOCCOC(=O)C1(c2ccccc2)CCCC1
inactive: [1] | [2] | [3] | [4]

CN1CCN(CCCN2c3ccccc3Sc3ccc(S(=O)(=O)N(C)C)cc32)CC1
inactive: [1] | [2] | [3] | [4]

N[C@@H](Cc1c[nH]c2ccc(O)cc12)C(=O)O
inactive: [1] | [2] | [3] | [4]

O=C(NCC1CN(c2ccc(N3CCOCC3=O)cc2)C(=O)O1)c1ccc(Cl)s1 (stereo not given)
inactive: [1] | [2] | [3] | [4]

CCn1ccnc1CC1COc2ccccc2O1 (stereo not given)
inactive: [1] | [2] | [3] | [4]

CCCCCCCCOc1ccccc1C(=O)Nc1ccc(C(=O)OCC[N+](C)(CC)CC)cc1
inactive: [1] | [2] | [3] | [4]

FC(F)(F)C(Cl)Br (stereo not given)
inactive: [1] | [2] | [3] | [4]

C#C[C@]1(O)CC[C@H]2[C@@H]3[C@H](C)CC4=C(CCC(=O)C4)[C@H]3CC[C@@]21C
inactive: [1] | [2] | [3] | [4]

COCCc1ccc(OCC2CO2)cc1 (stereo not given)
inactive: [1] | [2] | [3] | [4]

CN1CCN(C2=Nc3ccccc3Sc3ccc(Cl)cc32)CC1
inactive: [1] | [2] | [3] | [4]

CC(=O)Nc1ccc(S(=O)(=O)Nc2ccc([N+](=O)[O-])cc2)cc1
inactive: [1] | [2] | [3] | [4]

CC(C)CCCC(C)N (stereo not given)
inactive: [1] | [2] | [3] | [4]

O=[N+]([O-])c1nccn1CO[C@@H](CO)[C@H](O)CO
inactive: [1] | [2] | [3] | [4]

Fc1ccc(C(c2ccc(F)cc2)N2CCNCC2)cc1
inactive: [1] | [2] | [3] | [4]

c1ccc2[nH]c(-c3cscn3)nc2c1
inactive: [1] | [2] | [3] | [4]

CC(C)(Oc1ccc(CCNC(=O)c2ccc(Cl)cc2)cc1)C(=O)O
inactive: [1] | [2] | [3] | [4]

CC(=O)N[C@H]1[C@H]([C@H](O)[C@H](O)CO)OC(C(=O)O)=C[C@@H]1N=C(N)N
inactive: [1] | [2] | [3] | [4]

COc1ccc(-c2cc(C(F)F)nn2-c2ccc(S(N)(=O)=O)cc2)cc1F
inactive: [1] | [2] | [3] | [4]

CC(C)NCC(O)COc1ccc(COCCOC(C)C)cc1 (stereo not given)
inactive: [1] | [2] | [3] | [4]

O=C(CCN1CCN2CCCC2C1)N1c2ccccc2Sc2ccc(Cl)cc21 (stereo not given)
inactive: [1] | [2] | [3] | [4]
